# Reference: PubChem BioAssay (NCATS)
# “And” between values parts separate entries of the source, which are not always exact repeats. Identical values can stand only once. Inconclusive results are not listed. Where a call stands in place of a potency, no number is given. A number with no mark means an inactive call. The source made the active and inactive calls. Calls follow the shape of the dose curve; as a rule, active = well fitted curve in the direction sought with a large enough effect; inconclusive = small, poorly fitted or top-dose-only effect, or another doubt; inactive = no such curve, though single readings can be large; an effect the other way counts as inactive or inconclusive.
# Experiments:
# [1] = system: MCC-13; test: qHTS assay to identify novel small-molecules to repurpose for Merkel cell carcinoma treatment (AID 1296009); conditions: MCC and control cell lines, CellTiter-Glo viability, 72 h; series mostly up to 46 µM; also: nearly all actives have a fitted effect of over 60% in size
# Outline: (§1)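 Cells were treated for 72 hr at 37 degree celsius with compounds in 8- or 11-point dose response. Viability was read by CellTiter-Glo luminescence, normalized to no-cell (cytotoxicity) and DMSO controls.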
# [2] = system: MCC-26; test: as above; conditions: MCC and control cell lines, CellTiter-Glo viability, 72 h; series mostly up to 46 µM
# Outline: as §1
# [3] = system: MKL-1; test: as above; conditions: MCC and control cell lines, CellTiter-Glo viability, 72 h; series mostly up to 46 µM
# Outline: as §1
# [4] = system: MKL-2; test: as above; conditions: MCC and control cell lines, CellTiter-Glo viability, 72 h; series mostly up to 46 µM
# Outline: as §1
# [5] = system: UISO; test: as above; conditions: MCC and control cell lines, CellTiter-Glo viability, 72 h; series mostly up to 46 µM
# Outline: as §1
# [6] = system: WaGa; test: as above; conditions: MCC and control cell lines, CellTiter-Glo viability, 72 h; series mostly up to 46 µM
# Outline: as §1
# [7] = system: C33A; test: Primary qHTS to identify gynecologic anti-cancer compounds using libraries of approved drugs and bioactive compounds (AID 1345084); conditions: Gynecologic cancer cell panel viability, ATPlite luminescence, 48 h; series mostly up to 57.5 µM; also: nearly all actives have a fitted effect of over 55% in size
# Outline: (§2)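 Cell viability after 48 h drug treatment, ATPlite luminescence readout; five doses.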
# [8] = system: CAOV3; test: as above; conditions: Gynecologic cancer cell panel viability, ATPlite luminescence, 48 h; series mostly up to 57.5 µM
# Outline: as §2
# [9] = system: CASKI; test: as above; conditions: Gynecologic cancer cell panel viability, ATPlite luminescence, 48 h; series mostly up to 57.5 µM
# Outline: as §2
# [10] = system: Es-2; test: as above; conditions: Gynecologic cancer cell panel viability, ATPlite luminescence, 48 h; series mostly up to 57.5 µM
# Outline: as §2
# [11] = system: HeLa; test: as above; conditions: Gynecologic cancer cell panel viability, ATPlite luminescence, 48 h; series mostly up to 57.5 µM
# Outline: as §2
# [12] = system: Hek293T; test: as above; conditions: Gynecologic cancer cell panel viability, ATPlite luminescence, 48 h, control line for the selectivity index; series mostly up to 57.5 µM
# Outline: as §2
# [13] = system: JEG-3; test: as above; conditions: Gynecologic cancer cell panel viability, ATPlite luminescence, 48 h; series mostly up to 57.5 µM
# Outline: as §2
# [14] = system: OV90; test: as above; conditions: Gynecologic cancer cell panel viability, ATPlite luminescence, 48 h; series mostly up to 57.5 µM
# Outline: as §2
# [15] = system: PA-1; test: as above; conditions: Gynecologic cancer cell panel viability, ATPlite luminescence, 48 h; series mostly up to 57.5 µM
# Outline: as §2
# [16] = system: SKOV3; test: as above; conditions: Gynecologic cancer cell panel viability, ATPlite luminescence, 48 h; series mostly up to 57.5 µM
# Outline: as §2
# [17] = system: Tov-21-G; test: as above; conditions: Gynecologic cancer cell panel viability, ATPlite luminescence, 48 h; series mostly up to 57.5 µM
# Outline: as §2
# [18] = system: Tov112D; test: as above; conditions: Gynecologic cancer cell panel viability, ATPlite luminescence, 48 h; series mostly up to 57.5 µM
# Outline: as §2
# [19] = Drug repurposing screens with cells derived from glioblastoma tumor samples (AID 1345199); conditions: GBM patient neurospheres viability, ATP luminescence, 48 h; also: nearly all actives have a fitted effect of over 40% in size
# Outline: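 Four patient lines of CD133+ GBM neurospheres were screened at several concentrations; hits were retested in those lines plus three slower-growing GBM lines, using 48-hour treatment and ATP-based viability.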
# [20] = system: NIH3T3; test: qHTS assay to identify novel small-molecules to repurpose for Merkel cell carcinoma treatment (AID 1296009); conditions: MCC and control cell lines, CellTiter-Glo viability, 72 h; at 44.8 µM (top of the series) unless noted; also: nearly all actives have a fitted effect of over 60% in size
# Outline: as §1
# [21] = at 45.9 µM (top of the series), tumour line B
# [22] = at 45.9 µM (top of the series), tumour line D
# [23] = at 46.1 µM (top of the series), tumour line C
# [24] = at 21.2 µM (top of the series), tumour line B
# [25] = at 21.2 µM (top of the series), tumour line D
# Potency is read from the fitted curve at half-maximal effect.
smiles,measurement,setting,value
CCC(=O)c1c(O)cc(O)cc1O,Potency,[1],inactive
same,Potency,[2],inactive
same,Potency,[3],inactive
same,Potency,[4],inactive
same,Potency,[5],inactive
same,Potency,[6],inactive
same,Potency,[7],inactive
same,Potency,[8],inactive
same,Potency,[9],inactive
same,Potency,[10],inactive
same,Potency,[11],inactive
same,Potency,[12],inactive
same,Potency,[13],inactive
same,Potency,[14],inactive
same,Potency,[15],inactive
same,Potency,[16],inactive
same,Potency,[17],inactive
same,Potency,[18],inactive
same,"activity, negative = cell killing",[19]; [21],-0.713%
same,"activity, negative = cell killing",[19]; [22],-16.2%
same,"activity, negative = cell killing",[19]; [23],-2.44%
CC(C)n1nc(-c2cc3cc(O)ccc3[nH]2)c2c(N)ncnc21,Potency,[1],16.8 µM (active)
same,Potency,[2],11.9 µM (active)
same,Potency,[3],10.6 µM (active)
same,Potency,[4],8.41 µM (active)
same,Potency,[5],9.44 µM (active)
same,Potency,[6],2.99 µM (active)
same,Potency,[7],0.794 µM (active)
same,Potency,[8],1.58 µM (active)
same,Potency,[9],8.91 µM (active) and 15.8 µM (active)
same,Potency,[10],3.16 µM (active) and 2.24 µM (active)
same,Potency,[11],17.8 µM (active) and 14.1 µM (active)
same,Potency,[12],3.98 µM (active)
same,Potency,[13],inactive
same,Potency,[14],5.01 µM (active) and 2.82 µM (active)
same,Potency,[15],4.47 µM (active)
same,Potency,[16],1 µM (active) and 631 nM (active)
same,Potency,[17],11.2 µM (active) and 4.47 µM (active)
same,Potency,[18],7.94 µM (active)
CN1[C@@H]2CC[C@H]1CC(OC(=O)c1c[nH]c3ccccc13)C2 (some centres undefined),Potency,[1],inactive
same,Potency,[2],inactive
same,Potency,[3],inactive
same,Potency,[4],inactive
same,outcome,[20],inactive
same,Potency,[5],inactive
same,Potency,[6],inactive
same,Potency,[7],inactive
same,Potency,[8],inactive
same,Potency,[9],inactive
same,Potency,[10],inactive
same,Potency,[11],inactive
same,Potency,[12],inactive
same,Potency,[13],inactive
same,Potency,[14],inactive
same,Potency,[15],inactive
same,Potency,[17],inactive
same,Potency,[18],inactive
same,"activity, negative = cell killing",[19]; [21],0.619%
same,"activity, negative = cell killing",[19]; [22],-12.6%
same,"activity, negative = cell killing",[19]; [23],13.1%
same,Potency,[19]; tumour line A,11.2 µM (active)
CCOC(=O)n1ccn(C)c1=S,Potency,[1],inactive
same,Potency,[2],inactive
same,Potency,[3],inactive
same,Potency,[4],inactive
same,outcome,[20],inactive
same,Potency,[5],inactive
same,Potency,[6],inactive
same,Potency,[7],inactive
same,Potency,[8],inactive
same,Potency,[9],inactive
same,Potency,[10],inactive
same,Potency,[11],inactive
same,Potency,[12],inactive
same,Potency,[13],inactive
same,Potency,[14],inactive
same,Potency,[15],inactive
same,Potency,[16],inactive
same,Potency,[17],inactive
same,Potency,[18],inactive
same,"activity, negative = cell killing","[19]; at 20 µM (top of the series), tumour line C",6.23%
same,"activity, negative = cell killing",[19]; [24],-8.85%
same,"activity, negative = cell killing",[19]; [25],1.59%
same,"activity, negative = cell killing","[19]; at 21.3 µM (top of the series), tumour line A",-18.4%
NC[C@H]1O[C@H](O[C@H]2[C@H](O[C@@H]3O[C@H](CO)[C@@H](O)[C@H]3O)C(O)[C@H](N)C[C@@H]2N)[C@H](N)[C@@H](O)[C@@H]1O (some centres undefined),"activity change, negative = cytotoxicity",[1],8.98% [at 9.22 µM]
same,"activity change, negative = cytotoxicity",[2],5.57% [at 9.22 µM]
same,"activity change, negative = cytotoxicity",[3],2.77% [at 9.22 µM]
same,"activity change, negative = cytotoxicity",[4],-8.12% [at 9.22 µM]
same,outcome,[20],inactive [at 9.27 µM]
same,"activity change, negative = cytotoxicity",[5],20% [at 9.22 µM]
same,"activity change, negative = cytotoxicity",[6],13.9% [at 9.22 µM]
same,"activity change, negative = cytotoxicity",[7],11.5% [at 11.6 µM]
same,"activity change, negative = cytotoxicity",[9],15.2% [at 11.6 µM]
same,"activity change, negative = cytotoxicity",[10],-3.21% [at 11.6 µM]
same,"activity change, negative = cytotoxicity",[11],8.62% [at 11.6 µM]
same,"activity change, negative = cytotoxicity",[12],-5.51% [at 11.6 µM]
same,"activity change, negative = cytotoxicity",[13],-0.299% [at 11.6 µM]
same,"activity change, negative = cytotoxicity",[14],0.648% [at 11.6 µM]
same,"activity change, negative = cytotoxicity",[15],6.06% [at 11.6 µM]
same,"activity change, negative = cytotoxicity",[16],-1.1% [at 11.6 µM]
same,"activity change, negative = cytotoxicity",[17],9.27% [at 11.6 µM]
same,"activity change, negative = cytotoxicity",[18],13.5% [at 11.6 µM]
same,"activity, negative = cell killing",[19]; [24],-5.37%
same,"activity, negative = cell killing",[19]; [25],0.454%
